The values that follow come from ChEMBL document CHEMBL1157539, “Thousands of chemical starting points for antimalarial lead identification” (Nature, 2010).

Structures are written as SMILES.

What all share (format): functional
In assay [1] the test system is Plasmodium falciparum. Kind of assay: GSK_TCMDC: Inhibition of Plasmodium falciparum 3D7 in whole red blood cells, using parasite LDH activity as an index of growth. Test compounds present at 2uM.
For assay [2], the system named is Plasmodium falciparum. Kind of assay: GSK_TCMDC: Inhibition of Plasmodium falciparum Dd2 in whole red blood cells, using parasite LDH activity as an index of growth. Test compounds present at 2uM.
For another assay, the system named is HepG2. Kind of assay: GSK_TCMDC: Percent inhibition of human HepG2 cell line. Test compounds present at 10uM.

For `CN(C)c1ccc(N2C(N)=NC(N)=NC23CCCC3)cc1.Cl`, the Inhibition (in general, the share of the control response that was lost under treatment) in the assay with Plasmodium falciparum [1] worked out at 97%; in the assay with Plasmodium falciparum [2], 0%; with HepG2, 1%.
For `Cl.OCCNc1nc(Nc2ccc(Cl)cc2)nc2ccccc12`, in that order: 100%, 99% and 30%.
The like results for `CCCCCCCc1[nH]c2ccccc2c(=O)c1C` were, in that order, 97%, 96% and 48%.
For `O=C(c1ccc2ccccc2n1)N1CCCc2cc(Br)ccc21`, in that order: 97%, 74% and 19%.
`c1cncc(CN2CCCN(c3ccc4c(c3)CCN(Cc3ccc(-c5ncc[nH]5)cc3)CC4)CC2)c1`: the Inhibition in the assay on Plasmodium falciparum [1] worked out at 99%; in the assay with Plasmodium falciparum [2] it was 33%; in the assay on HepG2, 7%.
The like results for `CCn1c(-c2nonc2N)nc2cnc(Oc3cccc(NC(=O)c4ccc(OCCN(C(C)C)C(C)C)cc4)c3)cc21` were, in that order, 97%, 10% and 63%.
The like results for `COc1ccc(CN2CCC(CNC(C)c3cccc4ccccc34)CC2)cc1.O=C(O)C(F)(F)F` (stereo unspecified) were, in that order, 100%, 26% and 58%.
For `CCCCCc1cc(OCCN(C)C)cc2c1C(=O)CC(C)(C)O2.Cl`, in that order: 98%, 0% and 5%.
In the case of `CC(C)(C)c1ccc(CN2CCC(CNC(=O)c3cc(-c4cccc(F)c4)cs3)C2)cc1.O=C(O)C(F)(F)F` (stereo unspecified), the Inhibition with Plasmodium falciparum [1] is 100%; in the assay with Plasmodium falciparum [2] it was 55%; in the assay on HepG2 it was 32%.
For `CC[C@H]1CN(Cc2cccc(O)c2)CC[C@H]1CCCc1ccnc2ccc(O)cc12`, in that order: 100%, 98% and 14%.
Consider `Cc1ccc(-c2ccc(Cl)cc2Oc2cnc(N)nc2N)o1`, for which the figures for the Inhibition in the assay on Plasmodium falciparum [1], in the assay on Plasmodium falciparum [2] and in the assay with HepG2 were 100%, 3% and 15%, respectively.
The like results for `COc1ccc2nccc([C@@H](O)CN3CCC(NCc4cc5cccc6c5n(c4=O)CCC6)CC3)c2c1.O=C(O)C(=O)O` were, in that order, 98%, 97% and 33%.
For `O=C(NCCNc1ccnc2cc(Cl)ccc12)c1ccccc1F`, in that order: 99%, 98% and 30%.
In the case of `O=C(Nc1ccc(Cl)cc1)c1ccc(CN2CCCN(Cc3cccc(O)c3)CC2)cc1.O=C(O)C(F)(F)F`, the Inhibition with Plasmodium falciparum [1] is 100%; in the assay on Plasmodium falciparum [2], 69%; in the assay on HepG2, 52%.
In the case of `CC(=O)Nc1ccc(OCCCN(Cc2ccccc2OC(F)(F)F)c2ccc(C(F)(F)F)c(C#N)c2)c(Cl)c1`, the values for the Inhibition in the assay on Plasmodium falciparum [1], in the assay with Plasmodium falciparum [2] and in the assay on HepG2 were 91%, 80% and 5%, respectively.
As to `O=C(NCCCCN1CCC(c2ccc([N+](=O)[O-])cc2)CC1)c1ccc(NC(=O)c2ccc(Cl)cc2)cc1`, the results for the Inhibition in the assay on Plasmodium falciparum [1], in the assay on Plasmodium falciparum [2] and in the assay on HepG2 were 100%, 55% and 15%, respectively.
The like results for `O=C(Nc1ccc2ccccc2c1)c1ccc(CN2CCC(Cc3ccccc3)CC2)cc1` were, in that order, 95%, 10% and 38%.
For `O=C(Nc1ccc(F)cc1F)NC1CCN(CCCCCNC(=O)C2CC2c2ccc(Cl)c(Cl)c2)CC1` (stereo unspecified), in that order: 100%, 32% and 41%.
The like results for `CCc1ccccc1N1CCN(CCCC(=O)c2ccc(NC(=O)c3cc(Cl)cc(Cl)c3)cc2)CC1` were, in that order, 99%, 46% and 16%.
Regarding `CCOc1ccc(C(=O)Nc2nonc2-c2ccc(OC)c(OC)c2)cc1`, the Inhibition amounted to 95% in the assay on Plasmodium falciparum [1], 42% in the assay on Plasmodium falciparum [2] and 7% with HepG2.
For `CCOc1ccc2c(=NN=Cc3cccc(F)c3)cc(C)[nH]c2c1`, in that order: 100%, 100% and 0%.
In the case of `Cc1cc(N[C@@H](Cc2ccccc2)C(=O)Nc2ccccc2)nc(NCCN2CCCC2)n1.O=C(O)C(F)(F)F`, the Inhibition with Plasmodium falciparum [1] turned out to be 94%; with Plasmodium falciparum [2], 0%; in the assay with HepG2, 8%.
For `CN1CCN(C(C(=O)NCc2cc(Cl)cc(Cl)c2)c2ccccc2-c2ccsc2)CC1` (stereo unspecified), in that order: 95%, 80% and 11%.
The like results for `CC(CN(C)C)C(=O)Nc1ccc(-c2ccc(-c3nc4cc(C(F)(F)F)ccc4[nH]3)cc2)cc1` (stereo unspecified) were, in that order, 100%, 93% and 14%.
The like results for `CC(C)OC(=O)c1cccnc1SCC(=O)Nc1ccc(C(F)(F)F)cc1Cl` were, in that order, 97%, 88% and 3%.
Consider `CNC(=O)/C=C/c1cc(NC(=O)Nc2ccnc3c(Br)cccc23)ccc1OC`, for which the Inhibition in the assay on Plasmodium falciparum [1] is given as 95%; with Plasmodium falciparum [2] it was 68%; with HepG2 it was 12%.
For `Cc1nc(-c2nc(N3CCOCC3)ncc2-c2ccsc2)sc1C`, in that order: 89%, 75% and 5%.
The like results for `COc1ccc(-c2cc(C(=O)N[C@@H](CC3CCCCC3)C(=O)NCCN3CCCC3)ccc2O)cc1` were, in that order, 90%, 12% and 12%.
The like results for `Cc1noc(-c2ccc3c(c2)CCN(CCC2CCC(NC(=O)/C=C/c4ccc(F)cc4)CC2)CC3)n1.Cl` (stereo unspecified) were, in that order, 91%, 39% and 44%.
On to `c1ccc2[nH]c(-c3ccc(-c4ccc(CN5CCC(N6CCCCC6)CC5)cc4)s3)nc2c1`, for which the Inhibition in the assay on Plasmodium falciparum [1] worked out at 99%; in the assay with Plasmodium falciparum [2] it was 100%; with HepG2, 26%.
The like results for `O=C(Nc1ccc(-c2cccc(-c3nc4ccccc4[nH]3)c2)cc1)Nc1ccc(Cl)c(Cl)c1` were, in that order, 100%, 80% and 61%.
For `O=C(NCCCN1CCN(c2cccc(Cl)c2)CC1)c1ccc(-c2nc3cc(Cl)c(Cl)cc3[nH]2)c(F)c1`, in that order: 100%, 72% and 3%.
The like results for `COc1cccc2c(Oc3ccccc3C)ccnc12` were, in that order, 85%, 45% and 0%.
`CCNc1cc(C(=O)N[C@@H](Cc2ccccc2)[C@H](O)CNC2C3CC4CC(C3)CC2C4)cc(N2CCCCS2(=O)=O)c1.Cl` (stereo partly specified): the results for the Inhibition in the assay with Plasmodium falciparum [1], in the assay on Plasmodium falciparum [2] and with HepG2 were 97%, 96% and 0%, respectively.
For `N#Cc1ccc2[nH]c(-c3cc(-c4cccc(F)c4)cnc3N)nc2c1.O=C(O)C(F)(F)F`, in that order: 100%, 93% and 46%.
Turning to `O=C(N[C@H]1CCN(Cc2ccc(OCCCN3CCCCC3)cc2)C1)c1ccc(Oc2ccccc2)cc1`, the Inhibition in the assay with Plasmodium falciparum [1] came out at 96%; with Plasmodium falciparum [2], 11%; in the assay on HepG2, 56%.
For `Cc1cccc2nc(-c3ccc(-c4ccc(NC(=O)Nc5ccsc5)cc4)cc3)[nH]c12`, in that order: 100%, 70% and 49%.
For `Cl.Clc1ccc(OC2CCC(Cn3ccnc3)(c3ccc(Cl)cc3Cl)CC2)c(Cl)c1` (stereo unspecified), in that order: 98%, 86% and 4%.
In the case of `COc1cccc(-c2nn(C)c3sc(C(=O)NCCN4CCN(c5ccccc5F)CC4)cc23)c1`, the values for the Inhibition with Plasmodium falciparum [1], in the assay with Plasmodium falciparum [2] and in the assay with HepG2 were 85%, 40% and 9%, respectively.
For `Cc1cccc2nc(-c3ccc(-c4ccc(CNCCNC(=O)c5ccnn5C)cc4)cc3)[nH]c12.O=C(O)C(F)(F)F`, in that order: 100%, 98% and 29%.
The like results for `OC(CNc1ccnc(Nc2cccc(Cl)c2)n1)c1ccc(C(F)(F)F)cc1` (stereo unspecified) were, in that order, 100%, 61% and 13%.
For `Cc1cc(N[C@@H](Cc2ccccc2)C(=O)NCCc2ccccc2)nc(NCC2CCCCC2)n1.O=C(O)C(F)(F)F`, in that order: 100%, 95% and 24%.
Regarding `O=C(Nc1ccc(F)c(F)c1)c1ccc(CN2CCCN(Cc3cccc(F)c3)CC2)cc1.O=C(O)C(F)(F)F`, the values for the Inhibition with Plasmodium falciparum [1], in the assay on Plasmodium falciparum [2] and in the assay with HepG2 were 83%, 12% and 51%, respectively.
The like results for `Cc1cc(N[C@@H](CC(C)C)C(=O)NCCOc2ccccc2)nc(NCC2CCCCC2)n1.O=C(O)C(F)(F)F` were, in that order, 97%, 53% and 24%.
Regarding `CCN(CCCN1CCCCC1)c1cc(C)nc(Nc2ccc(C)cc2)n1.O=C(O)C(F)(F)F`, the Inhibition in the assay with Plasmodium falciparum [1] came out at 100%; in the assay with Plasmodium falciparum [2], 10%; with HepG2 it was 17%.
For `Cc1cc(N(C)CCN(C)C)nc(Nc2ccc(Cl)cc2)n1`, in that order: 92%, 14% and 0%.
The like results for `COc1cc(NCCCCCNc2cc(Cl)nc3ccccc23)nc2ccccc12` were, in that order, 100%, 54% and 17%.
For `CCN(CCC1(c2ccc(Cl)c(Cl)c2)CN(C(=O)c2cc(OC)c(OC)c(OC)c2)CCO1)C1CC2c3ccccc3CC21` (stereo unspecified), in that order: 80%, 65% and 26%.
For `Cn1nccc1C(=O)NCCNCc1ccc(-c2ccc(-c3nc4cc(C(F)(F)F)ccc4[nH]3)cc2)cc1.O=C(O)C(F)(F)F`, the Inhibition came to 100% with Plasmodium falciparum [1], 99% in the assay with Plasmodium falciparum [2] and 35% with HepG2.
In the case of `CN1CCCC1CCNC(=O)[C@H](CC1CCCCC1)NC(=O)c1ccc(O)c(-c2ccc(Cl)c(Cl)c2)c1` (stereo partly specified), the Inhibition in the assay on Plasmodium falciparum [1] turned out to be 98%; in the assay on Plasmodium falciparum [2] it was 35%; in the assay with HepG2 it was 0%.
For the compound `CCN(CC)c1ccc(C(=O)Cn2ccc(=N)cc2)cc1`, the Inhibition is on record as 84% in the assay on Plasmodium falciparum [1], 64% in the assay with Plasmodium falciparum [2] and 92% with HepG2.
The like results for `O=C(Nc1ccc(N2CCCCC2)c(Cl)c1)c1nc[nH]n1` were, in that order, 93%, 93% and 0%.
On to `CC(C)Nc1ccc(Nc2ccnc3cc4ccccc4cc23)cc1`, for which the Inhibition was found to be 100% with Plasmodium falciparum [1], 81% in the assay with Plasmodium falciparum [2] and 37% in the assay with HepG2.
The like results for `C=CCc1ccc(C2CCN(CCCCNC(=O)c3ccc(NC(=O)c4ccc(Cl)cc4)cc3)CC2)cc1` were, in that order, 100%, 97% and 27%.
The like results for `CC(C)CCNC(=O)[C@@H]1[C@H]2C(=O)N(C3CCCCC3)C(=O)[C@H]2[C@H]2C=C[C@@H]3C(c4ccc(C(C)(C)C)cc4)=NO[C@@H]3N21` were, in that order, 96%, 48% and 0%.
For `CCCCCC(=O)NCC(NCCCNc1cc(=O)c2ccccc2[nH]1)c1cc(Br)cc(Br)c1` (stereo unspecified), in that order: 96%, 66% and 0%.
Turning to `Cc1cc(N2CCCC2)nc(Nc2ccc(NC(=O)Cc3ccccc3)cc2)n1`, the Inhibition in the assay on Plasmodium falciparum [1] is 100%; in the assay on Plasmodium falciparum [2], 72%; with HepG2 it was 71%.
For `C(=NN=c1cc[nH]c2ccccc12)c1ccncc1`, in that order: 95%, 27% and 7%.
The like results for `Nc1nc(N)c2c(ccc3nn(C4CCCC4)cc32)n1` were, in that order, 97%, 3% and 44%.
The like results for `Cl.N=c1n(CCN2CCCCC2)c2ccccc2n1CC(O)c1ccc(Cl)c(Cl)c1` (stereo unspecified) were, in that order, 97%, 97% and 50%.
As for `COc1ccc(C[C@H](N)C(=O)N[C@H]2[C@@H](O)[C@H](n3cnc4c(N(C)C)ncnc43)O[C@@H]2CO)cc1` [PUROMYCIN], the results for the Inhibition with Plasmodium falciparum [1], in the assay with Plasmodium falciparum [2] and in the assay with HepG2 were 100%, 100% and 99%, respectively.
`O=C(Nc1cccc(Cl)c1Cl)NC1CCN(Cc2cccc(O)c2)CC1.O=C(O)C(F)(F)F`: the Inhibition in the assay on Plasmodium falciparum [1] is given as 98%; in the assay on Plasmodium falciparum [2], 1%; in the assay on HepG2, 1%.
